PubChem BioAssay
Entries with a potency or affinity are not part of this list. Results filed as inconclusive are left out.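 The calls were made as follows: active = falling signal with fitted half-maximal potency no higher than twice the top valid tested dose; inconclusive = poor fit quality, or flat fit spanning -70% to -30%; inactive = potency over limit, rising signal, or flat fit inside 30%.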

experiment: fungal growth arrest, C. neoformans – Alamar Blue, cherry-picks, dose response (AID 686998); details: Cryptococcus neoformans growth, 24 h; series mostly up to 35 µM; activity change, negative = inhibition: at the top concentration

Activity change, negative = inhibition, inactive:
COc1ccc(-c2cnc3c(c2)C(=O)N([C@@H](C)CO)C[C@H](C)[C@@H](CN(C)S(C)(=O)=O)O3)cc1 34.3%
C[C@H]1CN([C@@H](C)CO)C(=O)c2cc(NC(=O)CCN3CCOCC3)ccc2O[C@@H]1CN(C)Cc1ccc(C(=O)O)cc1 5.76%
Cc1cccc(C)c1NC(=O)C(CCc1ccccc1)N1CCN(C)CC1 (centres undefined) 4.87%
O=C(NC1CCCC1)N1CCCCN2[C@H](CO)[C@@H](c3ccc(-c4cncnc4)cc3)[C@H]2C1 61.5%
CO[C@@H]1CN(C)C(=O)c2ccc(NC(=O)Nc3ccccc3)cc2OC[C@H](C)N(C(C)=O)C[C@H]1C 2.92%
CCc1ccc(NC(=O)C2NC(=O)CC2c2ccccc2)cc1 (centres undefined) -31.9% [at 56 µM]
C[C@@H]1CN([C@@H](C)CO)C(=O)c2cccc(NC(=O)Nc3ccccc3)c2O[C@H]1CN(C)S(=O)(=O)c1cn(C)cn1 40.3%
COCC(=O)NC[C@H]1N[C@H](CO)[C@@H]1c1ccc(C2=CCCC2)cc1 -8.65%
CO[C@H]1CN(C)C(=O)c2cc(NC(C)=O)ccc2OC[C@H](C)N(Cc2cccc(F)c2)C[C@@H]1C -23.2%
C[C@@H]1CN([C@@H](C)CO)S(=O)(=O)c2ccc(C#C[C@@H](C)O)cc2O[C@@H]1CN(C)C(=O)C1CCCCC1 -2.24%
CCCN1C[C@H](C)[C@@H](OC)CN(C)C(=O)c2cc(NC(=O)c3cccc(F)c3)ccc2OC[C@H]1C 8.23%
C[C@@H]1CCCCO[C@H](CN(C)C(=O)c2ccncc2)[C@H](C)CN([C@H](C)CO)C(=O)c2cc(NC(=O)CCC(F)(F)F)ccc2O1 10.8%
C[C@H](CO)N1C[C@H](C)[C@@H](CN(C)S(C)(=O)=O)Oc2cc(C#Cc3ccccc3)ccc2S1(=O)=O 26.7%
CC(C)NC(=O)Nc1ccc2c(c1)C(=O)N([C@@H](C)CO)C[C@@H](C)[C@H](CN(C)Cc1ccncc1)OCCCC[C@@H](C)O2 42.4%
Cc1noc(C)c1S(=O)(=O)Nc1ccc2c(c1)CC(=O)N([C@@H](C)CO)C[C@H](C)[C@@H](CN(C)S(=O)(=O)c1cn(C)cn1)O2 -27%
O=C(C[C@@H]1CC[C@H]2[C@@H](COC[C@@H](O)CN2Cc2ccc(Cl)cc2)O1)NCc1cccc(F)c1 -28.3%
COc1ccc(NC(=O)Nc2ccc3c(c2)C(=O)N([C@@H](C)CO)C[C@@H](C)[C@H](CN(C)C(=O)Cc2ccccc2)OCCCC[C@H](C)O3)cc1 2.44%
C[C@@H]1CN([C@H](C)CO)C(=O)Cc2cc(NC(=O)Nc3cccc4ccccc34)ccc2O[C@@H]1CN(C)Cc1ccc(C(=O)O)cc1 3.12%
CC=Cc1ccc2n(c1=O)C[C@H]1[C@H](CO)[C@@H](C(=O)NCc3ccc4c(c3)OCO4)[C@@H]2N1C(=O)C1CC1 (mixture of isomers) -6.73%
Cc1cccc(C)c1NC(=O)C(C)N1CCCCC1 (centres undefined) 24.4%
COCC(=O)N1[C@H](C#N)[C@H](c2ccc(C#Cc3ccccc3F)cc2)[C@H]1CO 23.4%
CCC(=O)N(C)C[C@H]1Oc2cc(C#CC(C)(C)O)ccc2S(=O)(=O)N([C@H](C)CO)C[C@@H]1C -9.23%
CCCNC(=O)N1C[C@@H]2[C@H](c3ccccc31)[C@H](CO)N2Cc1ccc(OC)cc1 -21.6%
C[C@@H]1CN([C@@H](C)CO)C(=O)c2cc(NS(=O)(=O)c3ccc(F)cc3)ccc2O[C@@H](C)CCCCO[C@@H]1CN(C)Cc1ccc2c(c1)OCO2 16.5%
C[C@H](CO)N1C[C@H](C)[C@@H](CN(C)C(=O)c2cccc(F)c2)Oc2cc(-c3cncnc3)ccc2S1(=O)=O -11.4%
CO[C@H]1CN(C)C(=O)c2cc(NS(=O)(=O)c3ccc(C)cc3)ccc2OC[C@H](C)N(C)C[C@H]1C 16.4%
COc1ccc(NC(=O)Nc2ccc3c(c2)C(=O)N([C@H](C)CO)C[C@@H](C)[C@@H](CN(C)C(=O)CCC(F)(F)F)OCCCC[C@H](C)O3)cc1 -21%
C=CCNC(=O)CN(c1ccc(F)cc1)S(=O)(=O)c1ccc(OC)cc1 -34.7%
COc1ccc(-n2ncc3c(SCC(=O)OC(C)C)ncnc32)cc1 -3.28%
COCC(=O)N1C[C@H](C)[C@H](OC)CN(C)C(=O)c2ccc(NC(=O)NC(C)C)cc2OC[C@@H]1C 22.5%
COc1ccc(S(=O)(=O)N[C@@H]2C=C[C@@H](CC(=O)N3CCC(Cc4ccccc4)CC3)O[C@H]2CO)cc1 -21.4%
C/C=C/c1cnc2c(c1)C(=O)N([C@@H](C)CO)C[C@@H](C)[C@@H](CN(C)C(=O)C1CCCCC1)O2 -31.5%
CCC(C(=O)Nc1c(C)cc(C)cc1C)N1CCCCCC1 (centres undefined) -29.6%
C[C@H]1CN([C@@H](C)CO)C(=O)Cc2cc(NC(=O)Nc3ccccc3)ccc2O[C@@H]1CN(C)C(=O)Nc1ccc2c(c1)OCO2 -26.2%
Cc1ccc(S(=O)(=O)Nc2ccc3c(c2)C(=O)N([C@@H](C)CO)C[C@@H](C)[C@@H](CN(C)S(=O)(=O)c2ccc(Cl)cc2)OCCCC[C@H](C)O3)cc1 52.8%
CNC(=O)C[C@H]1CC[C@H]2[C@H](COc3ccc(NC(=O)Nc4ccccc4)cc3C(=O)N2C)O1 1.35%
O=C(Nc1cccc(F)c1)N[C@H]1CC[C@@H](CCNS(=O)(=O)c2cccc(Cl)c2)O[C@@H]1CO -19.8%
COc1ccc(S(=O)(=O)Nc2ccc3c(c2)C(=O)N([C@H](C)CO)C[C@@H](C)[C@@H](CN(C)C(=O)Nc2ccccc2)O3)cc1 38.1%
C[C@@H]1CN([C@H](C)CO)C(=O)c2cccc(NC(=O)C3CC3)c2O[C@H]1CN(C)Cc1ccc(C(=O)O)cc1 -13.7%
